The nature of assay [1]: qHTS RealTime-Glo MT Cell Viability Assay in HepG2 cells - 40 hour (AID 1224870). Also: nearly all actives have a fitted effect of over 50% in size. Also: potency is read from the fitted curve at half-maximal effect. The essentials: (§1)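 HepG2 cells (600/well) mixed with RealTime-Glo MT reagent, settled 5 h at 37 C/5% CO2 before compound addition. Nonlytic NanoLuc luminescence from viable-cell prosubstrate reduction read repeatedly during 40 h treatment at 37 C.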
Background: Quantitative high-throughput screening tests each substance at several concentrations.

Assay [2] in a line: A CellTox Green Cytotoxicity Assay to monitor cytotoxicity in HEK293 cells - 40 hour (AID 1224871). Also: nearly all actives have a fitted effect of over 45% in size. The essentials: (§2)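 Cytotoxicity was tracked continuously in HEK293 cells by a DNA-binding dye excluded from viable cells. Compounds were transferred in DMSO 5 h after seeding; fluorescence was recorded at intervals up to 40 h.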
The nature of assay [3]: qHTS RealTime-Glo MT Cell Viability Assay in HepG2 cells - 8 hour (AID 1224873). Also: nearly all actives have a fitted effect of over 55% in size. The essentials:
as §1

Assay [4] in a line: qHTS RealTime-Glo MT Cell Viability Assay in HEK293 cells - 40 hour (AID 1224874). Also: nearly all actives have a fitted effect of over 50% in size. The settings on record: RealTime-Glo luminescence; max response: stronger effect = lower value. Summed up:
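Nonlytic bioluminescent viability monitoring. HEK293 at 600 cells/well with reagent; 5 h settle; compound transfer by pintool; plates held at 37 C and read at set time points.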

Assay [5] in a line: A CellTox Green Cytotoxicity Assay to monitor cytotoxicity in HEK293 cells - 24 hour (AID 1224875). Also: series mostly up to about 77 µM; nearly all actives have a fitted effect of over 45% in size. Summed up:
as §2

Assay [6] can be described thus: A CellTox Green Cytotoxicity Assay to monitor cytotoxicity in HepG2 cells - 16 hour (AID 1224876). Also: nearly all actives have a fitted effect of over 45% in size. Summed up: (§3)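 Real-time, homogeneous cytotoxicity readout: dead-cell DNA staining by CellTox Green in HepG2 monolayers, fluorescence measured at timed intervals up to 40 h of continuous compound exposure.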
Assay [7] can be described thus: qHTS RealTime-Glo MT Cell Viability Assay in HepG2 cells - 32 hour (AID 1224877). Also: nearly all actives have a fitted effect of over 55% in size. Also: potency is read from the fitted curve at half-maximal effect. The essentials:
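HepG2 cells (600/well) were dispensed with RealTime-Glo reagents, incubated 5 h at 37 °C, then treated with compounds in DMSO for up to 40 h. Nonlytic NanoLuc luminescence reflecting viable cells was read at each stated time point.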

The nature of assay [8]: A CellTox Green Cytotoxicity Assay to monitor cytotoxicity in HepG2 cells - 24 hour (AID 1224878). Also: nearly all actives have a fitted effect of over 45% in size. The essentials: as §3
Assay [9] can be described thus: A CellTox Green Cytotoxicity Assay to monitor cytotoxicity in HepG2 cells - 40 hour (AID 1224879). Also: nearly all actives have a fitted effect of over 40% in size. The essentials: as §3
A short description of assay [10]: qHTS RealTime-Glo MT Cell Viability Assay in HEK293 cells - 16 hour (AID 1224872). Also: top concentration of the series differs between compounds; nearly all actives have a fitted effect of over 50% in size. Summed up:
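HEK293 cells seeded with NanoLuc/prosubstrate reagent, rested 5 h at 37 C, then dosed and kept at 37 C up to 40 h. Nonlytic real-time luminescence from viable cells read at 0, 8, 16, 24, 32 and 40 h.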

Results filed as inconclusive are left out. Unmarked numbers belong to inactive results. The source made the active and inactive calls. Calls follow the shape of the dose curve; as a rule, active = well fitted curve in the direction sought with a large enough effect in the repeat runs; inconclusive = weak or mixed curves; inactive = no such curve, though single readings can be large; an effect the other way counts as inactive or inconclusive.
% is scaled to controls: 0 for no effect and ±100 for the full control effect.

Take `CC1CCN(CCCC(=O)c2ccc(F)cc2)CC1`: the Potency result in assay [1], in assay [2], in [5], in [6], in assay [7] and in assay [8] was “inactive” throughout. In addition, the Potency entry in [9] is “inactive”. The result in assay [3] was inactive. Also, in assay [4], the max response is -2.98%.
Turning to `CCCCCCOC(=O)c1ccccc1O`, the Potency entry in assay [1], in assay [2], in [10], in assay [5], in assay [6] and in assay [7] was “inactive” each time. Also, the Potency result in [8] and in assay [9] was “inactive” throughout. The max response in [4] was -8.04%.
In the case of `COc1ccc(N=[N+]([O-])c2ccc(OC)cc2)cc1`, the Potency result in assay [1], in assay [2], in assay [10], in assay [5], in assay [6] and in assay [7] was “inactive” each time. The Potency entry in [8] and in assay [9] was “inactive” in each case.
Regarding `CCOC(=O)[C@H](CCc1ccccc1)N[C@@H](C)C(=O)N1CCC[C@H]1C(=O)O`, the Potency result in assay [1], in [2], in assay [5], in assay [6], in assay [7] and in [9] was “inactive” throughout. Moreover, in assay [3], the compound was classed as inactive. Also, the max response in assay [4] was -0.439%.
Turning to `C#CC(C)(O)CC(C)C` (configuration not stated), the Potency result in assay [1], in assay [2], in [10], in [5], in [6] and in [7] was “inactive” in each case. In addition, the Potency result in assay [8] and in assay [9] was “inactive” in each case. Further, the max response in assay [4] was 22.3%.
Turning to `c1ccc2cnncc2c1`, the Potency entry in [1], in assay [2], in assay [5], in [7], in assay [8] and in [9] was “inactive” in each case. Besides, in assay [3], the result was inactive. Also, the max response in [4] is 12.8%.
In the case of `Cc1nc(-c2ccc(OCC(C)C)c(C#N)c2)sc1C(=O)O`, the Potency result in [1], in [10], in assay [5], in assay [6], in assay [7] and in [8] was “inactive” each time. Also, the Potency result in assay [9] is “inactive”. In addition, the compound was called inactive in assay [3]. Besides, the max response in assay [4] is -0.381%.
As to `CN1[C@@H]2CC[C@H]1CC(NC(=O)n1c(=O)[nH]c3ccccc31)C2` (some centres not stated), the Potency result in [1], in assay [10], in assay [5], in assay [6], in assay [7] and in assay [8] was “inactive” in each case. Further, in [9], the Potency result was “inactive”. Further, the compound was classed as inactive in [3]. Also, the max response in assay [4] is -2.86%.
Regarding `O=C(O)c1cccc(C(=O)O)n1`, the Potency entry in assay [1], in assay [10], in assay [5], in assay [6], in [7] and in [8] was “inactive” throughout. In assay [9], the Potency result is “inactive”. Also, the outcome in assay [3] was inactive. For the same compound, the max response in assay [4] was -0.906%.
Regarding `CCCC(=O)O[C@]1(C(=O)CCl)[C@@H](C)C[C@H]2[C@@H]3CCC4=CC(=O)C=C[C@]4(C)[C@@]3(F)C(=O)C[C@@]21C`, the Potency result in assay [1], in assay [2], in [6], in assay [7], in assay [8] and in assay [9] was “inactive” throughout. Further, the call in assay [3] was inactive. In addition, in [4], the max response is -19.8%.
As to `CCC(C)(C)C1CCC(OC)CC1` (configuration not stated), the Potency result in [1], in [2], in assay [5], in assay [6], in assay [7] and in assay [8] was “inactive” throughout. Also, the Potency entry in assay [9] is “inactive”. In addition, in assay [4], the max response was 21.9%.
Turning to `CCCCCOC(=O)Nc1nc(=O)n([C@@H]2O[C@H](C)[C@@H](O)[C@H]2O)cc1F`, the Potency result in [1], in assay [10], in [5], in [6], in assay [7] and in assay [8] was “inactive” in each case. Further, in [9], the Potency result was “inactive”. The compound was classed as inactive in assay [3]. The max response in [4] is 7%.
On to `CC(C)(C)C(=O)/C=C/c1ccc(Cl)cc1`, for which the Potency entry in [1], in [10], in assay [5], in [6], in [7] and in assay [8] was “inactive” in each case. The Potency result in assay [9] is “inactive”. Besides, the result in assay [3] was inactive. The max response in assay [4] is -0.497%.
Consider `Nc1[nH]c(=O)ncc1F`, for which the Potency result in assay [1], in assay [2], in [5], in [6], in assay [7] and in [8] was “inactive” each time. Further, the Potency entry in [9] is “inactive”. Also, the max response in assay [4] was 0.113%.
`CCCC=O`: the Potency entry in [1], in assay [2], in [6], in [7] and in assay [9] was “inactive” throughout. In addition, in [3], the compound was classed as inactive. For the same compound, the max response in assay [4] was 6.1%.
Consider `C=CCn1c(=O)n([C@@H]2O[C@H](CO)[C@@H](O)[C@H]2O)c2nc(N)[nH]c(=O)c21`, for which the Potency result in [1], in assay [2], in assay [5], in [6], in [7] and in [8] was “inactive” throughout. The Potency entry in assay [9] was “inactive”. Further, in assay [4], the max response was 3.44%.
Regarding `CC(C)c1ccc2oc3nc(N)c(C(=O)O)cc3c(=O)c2c1`, the Potency result in assay [1], in assay [2], in [5], in [6], in [7] and in assay [8] was “inactive” each time. Also, the Potency entry in assay [9] was “inactive”. Further, the max response in [4] is 13%.
Turning to `NS(=O)(=O)c1cc2c(cc1Cl)NC(CSCc1ccccc1)=NS2(=O)=O`, the Potency result in assay [1], in [10], in assay [5], in [6], in [7] and in assay [8] was “inactive” each time. In addition, the Potency result in [9] is “inactive”. Also, the outcome in assay [3] was inactive. The max response in assay [4] is -0.803%.
Take `CC1(C)SC(C)(C)SC(C)(C)S1`: the Potency result in assay [1], in assay [2] and in assay [7] was “inactive” each time. Also, the compound was called inactive in assay [3].
Regarding `NC(=O)c1ncn([C@@H]2O[C@H](CO)[C@@H](O)[C@H]2O)c1N`, the Potency result in assay [1], in assay [2], in assay [5], in assay [6], in [7] and in assay [8] was “inactive” throughout. The Potency entry in [9] is “inactive”. Further, the max response in assay [4] was -6.56%.
For the compound `CCCCCCCCCCCCI`, the Potency in [1] was 22 µM (active); in [7], 24.7 µM (active). The Potency result in [10], in assay [5], in assay [6], in assay [8] and in assay [9] was “inactive” throughout. The outcome in assay [3] was inactive. Besides, the max response in assay [4] is -9.8%.
Take `CC(C)COC(=O)c1ccccc1O`: the Potency entry in assay [1], in assay [10], in assay [5], in assay [6], in assay [7] and in assay [8] was “inactive” throughout. The Potency entry in assay [9] was “inactive”. The call in assay [3] was inactive. Further, the max response in assay [4] was 7.83%.
Turning to `O=[N+]([O-])c1ccc(Oc2ccc([N+](=O)[O-])cc2)cc1`, the Potency result in [1], in [2], in assay [5], in assay [6], in [7] and in assay [9] was “inactive” in each case. Also, in assay [3], the result was inactive.
As for `CC1=CC(=O)CCC1`, the Potency entry in assay [1], in [2], in assay [5], in [7], in [8] and in assay [9] was “inactive” throughout. Further, the compound was called inactive in [3]. Moreover, the max response in [4] was -3.69%.

The record behind these values is PubChem BioAssay (Tox21).
